# In PubChem BioAssay (EPA / NIEHS):
# Activity calls are given as the source filed them. Rule for the calls: active = hit-call score of the fitted dose curve at least 0.9, where 1 is the maximum; inconclusive = response in the unintended direction; inactive = score below 0.9.
# Assay: Tanguay_ZF_120hpf_ActivityScore_legacy: (Legacy) Oregon State University Tanguay Lab 120 Hour Post-fertilization zebrafish Assay Score for Activity (AID 2283742);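 for AC50: dechorionated Tropical 5D wild-type zebrafish embryos held singly per well; static exposure from 6 hpf until 120 hpf at 28 °C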
# Summary of the method: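 Embryos are staged, enzymatically dechorionated at 4 hpf, placed individually at 6 hpf, then held in test chemical (0.64% DMSO) at 28C until 120 hpf. Mortality and malformations are scored by brightfield, with non-mortality endpoints skipped for dead embryos.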
Structure (SMILES),outcome,AC50
Cn1c(=O)cc(Oc2ccc(F)cc2F)c2cnc(NCC(C)(C)O)nc21,inactive,–
C=CC(=C)CCC=C(C)C,inactive,–
CC[C@H](C)C(=O)O[C@H]1C[C@@H](C)C=C2C=C[C@H](C)[C@H](CC[C@@H]3C[C@@H](O)CC(=O)O3)[C@H]21,–,1.68 µM (active)
CC(C)c1cccc(C(C)C)c1N1C(=O)c2ccc(O)cc2C1=O,–,29.5 µM (active)
COc1cccc(-c2ccc(/C=C\CN3CCCCCC3)cc2Cl)c1,–,41.8 µM (active)
